Results filed as inconclusive are left out. Activity calls are given as the source filed them. The calls were made as follows: active = hit-call score of the fitted dose curve at least 0.9, where 1 is the maximum; inconclusive = response in the unintended direction; inactive = score below 0.9.

Sequence of Bile acid receptor (Homo sapiens) (Q96RI1 whole entry, looked up): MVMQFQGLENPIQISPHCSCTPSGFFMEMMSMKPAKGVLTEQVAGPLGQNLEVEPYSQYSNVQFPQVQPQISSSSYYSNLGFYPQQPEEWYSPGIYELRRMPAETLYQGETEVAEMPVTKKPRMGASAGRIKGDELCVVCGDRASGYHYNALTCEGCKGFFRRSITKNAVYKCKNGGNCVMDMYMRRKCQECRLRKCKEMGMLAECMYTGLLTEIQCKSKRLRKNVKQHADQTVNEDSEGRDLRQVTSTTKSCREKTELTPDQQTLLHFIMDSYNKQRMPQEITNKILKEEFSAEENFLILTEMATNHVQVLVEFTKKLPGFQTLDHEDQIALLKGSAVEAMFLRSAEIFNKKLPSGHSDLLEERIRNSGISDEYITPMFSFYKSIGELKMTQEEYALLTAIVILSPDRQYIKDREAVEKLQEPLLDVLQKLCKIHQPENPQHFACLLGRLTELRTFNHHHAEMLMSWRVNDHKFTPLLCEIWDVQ

One test addresses Bile acid receptor (Homo sapiens) (UniProt Q96RI1). The experiment in a line: OT_FXR_FXRSRC1_0480: Odyssey Thera (OT) 8-hour HEK293T Protein-Complementation Assay for Farnesoid X receptor/SRC-1 Co-activator (AID 2283383). In a few lines:
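Binding of FXR to coactivator SRC-1 was read as fluorescence from a reconstituted split reporter in HEK293T cells, 8 h after chemical addition. Only increases in signal versus DMSO were fit.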
On to `CC(=O)O[C@H]1C[C@@H]2CC[C@@]1(C)C2(C)C`, for which the compound was called inactive.
Same read-out and setting: then `C=C1C[C@]23C[C@@]1(O)CC[C@H]2[C@@]12C=C[C@H](O)[C@@](C)(C(=O)O1)[C@H]2[C@@H]3C(=O)O`, with “inactive”.
By AC50 is commonly meant the midpoint of the concentration-response curve, whichever way the signal moves. With `CCCCCCCCCCCCN1CCCCCC1=O`, the AC50 is 11.3 µM (active).
For the compound `CCC1(C)NC(=O)NC1=O` (centres undefined), the compound was classed as inactive.
On the same count and under the same terms, to `COS(=O)(=O)O` belongs “inactive”; to `C1=CC2C3C=CC(C3)C2C1` (centres undefined), “inactive”; to `O=C1OC(=O)c2c(Cl)c(Cl)c(Cl)c(Cl)c21`, “inactive”.
On the same count and under the same terms, then `CC(C)CCOC(=O)c1ccccc1`, with “inactive”.
On the same count and under the same terms, then `Cc1ccc(S(N)(=O)=O)cc1`, with “inactive”.
`C=C1CC[C@H](O)C/C1=C/C=C1\CCC[C@]2(C)[C@@H]([C@H](C)/C=C/[C@H](C)C(C)C)CC[C@@H]12`: the half-maximal activity concentration (AC50) was 36.8 µM (active).

The target is the same in the next test. Briefly: OT_FXR_FXRSRC1_1440: Odyssey Thera (OT) 24-hour HEK293T Protein-Complementation Assay for Farnesoid X receptor/SRC-1 Co-activator (AID 2283384). The method in brief:
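Protein-fragment complementation: FXR and SRC-1 fused to reporter fragments that reassemble on interaction, read by fluorescence intensity. Human HEK293T cells measured 24 h post-dose; positive-direction fit versus DMSO.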
Turning to `CCNCCO`, the compound was classed as inactive.
Regarding `CCCOCCO`, the outcome was inactive.
Same read-out and setting: to `CS(C)=O` belongs “inactive”; to `Nc1ccc(N)c2c1C(=O)c1ccccc1C2=O`, “inactive”; to `Cc1ccc(S(=O)(=O)Oc2ccc(N=Nc3ccc(-c4ccc(N=Nc5c(O)ccc6cc(S(=O)(=O)O)cc(S(=O)(=O)O)c56)c(C)c4)cc3C)cc2)cc1`, “inactive”.
As for `O=C(O)c1ccc(O)cc1`, the result was inactive.
For the compound `OCCc1ccccc1`, the compound was classed as inactive.
As for `CC(C=O)Cc1ccc(C(C)(C)C)cc1` (centres undefined), the call was inactive.
As to `Oc1ccc2cc(SSc3ccc4cc(O)ccc4c3)ccc2c1`, the AC50 is 75.3 µM (active).
As to `Cc1cc(S(=O)(=O)O)ccc1N=Nc1c(O)ccc2ccccc12`, the call was inactive.
Still for that read-out and setting: then `CC1CC(O)CC(C)(C)C1` (centres undefined), with “inactive”.

The target in a further test is Retinoic acid receptor RXR-alpha (Homo sapiens) (UniProt P19793). The experiment in a line: OT_NURR1_NURR1RXRa_0480: Odyssey Thera (OT) 8-hour HEK293T Protein Complementation Assay for Nurr1/retinoid X receptor (RXR) (AID 2283385). In a few lines: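 Interaction of Nurr1 with RXRα read as reconstituted reporter fluorescence in a HEK293T fragment-complementation system, 8 h post-treatment; increase over DMSO baseline analysed.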
Sequence of Retinoic acid receptor RXR-alpha (Homo sapiens) (P19793 whole entry, looked up, the tested form may be a part): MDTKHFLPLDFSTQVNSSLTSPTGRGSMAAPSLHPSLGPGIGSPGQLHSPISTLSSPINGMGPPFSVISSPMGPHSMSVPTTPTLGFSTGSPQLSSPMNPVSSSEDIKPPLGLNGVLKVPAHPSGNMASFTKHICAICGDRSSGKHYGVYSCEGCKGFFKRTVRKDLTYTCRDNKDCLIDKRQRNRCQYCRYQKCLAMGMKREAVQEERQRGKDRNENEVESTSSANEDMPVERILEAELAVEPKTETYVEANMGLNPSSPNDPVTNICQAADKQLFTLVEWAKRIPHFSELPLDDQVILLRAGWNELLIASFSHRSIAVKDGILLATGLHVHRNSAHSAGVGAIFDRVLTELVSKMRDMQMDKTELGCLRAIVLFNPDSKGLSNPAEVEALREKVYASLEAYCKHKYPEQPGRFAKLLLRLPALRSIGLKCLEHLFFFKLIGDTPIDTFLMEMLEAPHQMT
As for `CC(=O)O[C@H]1C[C@@H]2CC[C@@]1(C)C2(C)C`, the compound was called inactive.
The same measure, in the same setting: to `CS(C)=O` belongs “inactive”; to `CN1C(=O)c2ccccc2C1=O`, “inactive”.
The same measure, in the same setting: to `C=C[Si]1(C)O[Si](C)(C=C)O[Si](C)(C=C)O[Si](C)(C=C)O1` (centres undefined) belongs “inactive”; to `CCCCCC(=O)CC`, “inactive”.
On to `CCCCCCCCCCCCN1CCCCCC1=O`, for which the AC50 is 44.3 µM (active).
For `C#CC(C)(O)CC(C)C` (centres undefined), the call was inactive.
For `Cc1ccc(S(=O)(=O)Oc2ccc(N=Nc3ccc(-c4ccc(N=Nc5c(O)ccc6cc(S(=O)(=O)O)cc(S(=O)(=O)O)c56)c(C)c4)cc3C)cc2)cc1`, the AC50 is 35 µM (active).
For `C1=CC2C3C=CC(C3)C2C1` (centres undefined), the outcome was inactive.
Still for that read-out and setting: then `COC(=O)c1ccc(C)cc1C1=NC(C)(C(C)C)C(=O)N1` (centres undefined) (tested in a mixture with another compound), with “inactive”; and `CCCCC(CC)COC(C)=O` (centres undefined), with “inactive”.
Turning to `CCCCCC(C)=O`, the call was inactive.
Still for that read-out and setting: to `CC(C=O)Cc1ccc(C(C)(C)C)cc1` (centres undefined) belongs “inactive”.
For `Oc1ccc2cc(SSc3ccc4cc(O)ccc4c3)ccc2c1`, the AC50 is 78.7 µM (active).
As for `O=C(O)CCCCCCCCC(=O)O`, the result was inactive.
On the same count and under the same terms, to `O=C1OC(=O)c2c(Cl)c(Cl)c(Cl)c(Cl)c21` belongs “inactive”.
Same read-out and setting: then `O=Cc1ccccc1S(=O)(=O)O`, with “inactive”; and `COc1ccccc1N=Nc1c(S(=O)(=O)O)cc2cc(S(=O)(=O)O)cc(NC(C)=O)c2c1O`, with “inactive”.
Same read-out and setting: to `C=C1CC[C@H](O)C/C1=C/C=C1\CCC[C@]2(C)[C@@H]([C@H](C)/C=C/[C@H](C)C(C)C)CC[C@@H]12` belongs “inactive”; to `CCOc1ccc(N=Nc2ccc(C=Cc3ccc(N=Nc4ccc(OCC)cc4)cc3S(=O)(=O)O)c(S(=O)(=O)O)c2)cc1`, “inactive”; to `COCCOCCOCCO`, “inactive”.
Take `ON=C1CCCCC1`: the call was inactive.
Take `O=P(O)(O)O`: the outcome was inactive.
Still for that read-out and setting: to `CCCCC(CC)COC(=O)c1ccc(O)cc1` (centres undefined) belongs “inactive”.

A further test has the same target. The experiment in a line: OT_NURR1_NURR1RXRa_1440: Odyssey Thera (OT) 24-hour HEK293T Protein Complementation Assay for Nurr1/retinoid X receptor (RXR) (AID 2283386). The method in brief:
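Gain in fluorescence, fitted relative to DMSO, reflects Nurr1–RXRα association in HEK293T cells after 24 h dosing. Bait and prey are each linked to a reporter-protein fragment that reassembles on interaction.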
Turning to `CCNCCO`, the call was inactive.
Same read-out and setting: then `CCCOCCO`, with “inactive”.
Same read-out and setting: then `C=C1C[C@]23C[C@@]1(O)CC[C@H]2[C@@]12C=C[C@H](O)[C@@](C)(C(=O)O1)[C@H]2[C@@H]3C(=O)O`, with “inactive”.
Still for that read-out and setting: then `CS(C)=O`, with “inactive”; and `CN1C(=O)c2ccccc2C1=O`, with “inactive”; and `C=C[Si]1(C)O[Si](C)(C=C)O[Si](C)(C=C)O[Si](C)(C=C)O1` (centres undefined), with “inactive”.
With `CCCCCC(=O)CC`, the compound was called inactive.
Still for that read-out and setting: then `C#CC(C)(O)CC(C)C` (centres undefined), with “inactive”; and `Cc1ccc(S(=O)(=O)Oc2ccc(N=Nc3ccc(-c4ccc(N=Nc5c(O)ccc6cc(S(=O)(=O)O)cc(S(=O)(=O)O)c56)c(C)c4)cc3C)cc2)cc1`, with “inactive”; and `CCC1(C)NC(=O)NC1=O` (centres undefined), with “inactive”.
Still for that read-out and setting: to `COS(=O)(=O)O` belongs “inactive”.
Same read-out and setting: to `O=C(O)c1ccc(O)cc1` belongs “inactive”; to `C1=CC2C3C=CC(C3)C2C1` (centres undefined), “inactive”.
Turning to `OCCc1ccccc1`, the call was inactive.
In the case of `COC(=O)c1ccc(C)cc1C1=NC(C)(C(C)C)C(=O)N1` (centres undefined) (tested in a mixture with another compound), the result was inactive.
As to `CCCCC(CC)COC(C)=O` (centres undefined), the call was inactive.
As for `CCCCCC(C)=O`, the outcome was inactive.
On the same count and under the same terms, to `CC(C=O)Cc1ccc(C(C)(C)C)cc1` (centres undefined) belongs “inactive”.
Consider `Oc1ccc2cc(SSc3ccc4cc(O)ccc4c3)ccc2c1`, for which the AC50 is 19.7 µM (active).
Turning to `O=C(O)CCCCCCCCC(=O)O`, the outcome was inactive.
Take `O=Cc1ccccc1S(=O)(=O)O`: the result was inactive.
On the same count and under the same terms, to `Cc1cc(S(=O)(=O)O)ccc1N=Nc1c(O)ccc2ccccc12` belongs “inactive”.
Still for that read-out and setting: then `CC(C)CCOC(=O)c1ccccc1`, with “inactive”; and `COc1ccccc1N=Nc1c(S(=O)(=O)O)cc2cc(S(=O)(=O)O)cc(NC(C)=O)c2c1O`, with “inactive”; and `C=C1CC[C@H](O)C/C1=C/C=C1\CCC[C@]2(C)[C@@H]([C@H](C)/C=C/[C@H](C)C(C)C)CC[C@@H]12`, with “inactive”.
Still for that read-out and setting: then `CCOc1ccc(N=Nc2ccc(C=Cc3ccc(N=Nc4ccc(OCC)cc4)cc3S(=O)(=O)O)c(S(=O)(=O)O)c2)cc1`, with “inactive”; and `COCCOCCOCCO`, with “inactive”.
`ON=C1CCCCC1`: the outcome was inactive.
As for `O=P(O)(O)O`, the result was inactive.

For the origin of these results see PubChem BioAssay (EPA / NIEHS).
